Results on 7 molecules are retold here after PubChem BioAssay.

Calls of active or inactive are those of the source.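 How the source made its calls, unless noted: active means NADPH fluorescence slope more negative than the mean of all samples by about 3 SD, 99.7% confidence; inactive means the rest.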

Experiment [1] in a line: inhibitors of TNFa-induced NFkB p65 translocation, primary screen, imaging, HUVEC, MLSMR starter and 10KST1 sets (AID 438;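 active means inhibition above 20% together with a positive visual image hit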;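 further: compound added about 3h40 before a 20 min TNFalpha stimulation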;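 on inhibition: signal is the nuclear over cytoplasmic p65 intensity ratio per well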). To be noted: HUVEC TNFa-induced p65 nuclear translocation; cell count: measured here: nuclei count (cytotoxicity indicator), at 2.08 µM; inhibition: at 2 µM, stronger effect = higher value, 0% TNFa-plus-vehicle, 100% no-TNFa wells.
A short description of experiment [2]: endothelial E-selectin expression blockers – imaging, HUVEC, immunofluorescence, MLSMR starter and 10KST1 sets, primary screen (AID 487;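 active means visually confirmed hit in the image check and inhibition above 20%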;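 on inhibition: signal is fraction of cell area covered by stained E-selectin grains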;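 on nuclei count: 100% = median nuclei count of all wells on the same plate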). To be noted: HUVEC TNFalpha-induced E-selectin immunofluorescence imaging, at 2 µM; inhibition: stronger effect = higher value; nuclei count: measured here: cell number, toxicity.
A short description of experiment [3]: Primary imaging screen for DUSP6 inhibitors that restore phospho-Erk in transfected HeLa cells, chemical complementation (AID 609;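 active means compounds giving at least 50% inhibition in the cell-based MKP-3 phosphatase rescue imaging test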;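 on inhibition: phospho-Erk level distribution per well compared with pooled transfected vehicle control wells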). As to conditions: HeLa MKP-3 transfected, phospho-Erk imaging KS statistic, at 10 µM, cells stimulated with TPA for 15 min.
Experiment [4] addresses Dual specificity protein phosphatase 6 (Homo sapiens) (UniProt Q16828). Described as above. As to conditions: HeLa MKP-3 transfected, phospho-Erk imaging KS statistic; at 10 µM; stronger effect = higher value; cells stimulated with TPA for 15 min.
The target of experiment [5] is Voltage-gated potassium channel subunit beta-2 (Rattus norvegicus) (UniProt P62483). The experiment can be described thus: inhibitors of rat Kvbeta2 reductase activity – biochemical, NADPH fluorescence, primary screen (AID 622;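 active means fluorescence slope higher than the sample average by over 3 SD, cut at about -0.22 in these data, passing the limit was not always enough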;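 further: slope of raw intensity against log time taken from 70 to 1610 s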). To be noted: recombinant KvBeta, 4-cyanobenzaldehyde reduction, at 10 µM, stronger effect = higher value.
Voltage-gated potassium channel subunit beta-2 (Rattus norvegicus), sequence (P62483 whole entry, looked up): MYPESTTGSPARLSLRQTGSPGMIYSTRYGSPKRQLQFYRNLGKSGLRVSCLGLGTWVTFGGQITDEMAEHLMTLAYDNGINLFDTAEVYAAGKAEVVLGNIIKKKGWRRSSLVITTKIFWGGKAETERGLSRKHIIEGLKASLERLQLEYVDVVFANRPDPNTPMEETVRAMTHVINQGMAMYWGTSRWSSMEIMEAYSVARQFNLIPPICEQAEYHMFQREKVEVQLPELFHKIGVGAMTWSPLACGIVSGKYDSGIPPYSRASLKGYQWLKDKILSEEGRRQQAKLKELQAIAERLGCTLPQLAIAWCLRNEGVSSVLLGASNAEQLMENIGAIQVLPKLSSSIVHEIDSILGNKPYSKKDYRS
The target is the same in experiment [6]. The experiment can be described thus: enhancers of rat Kvbeta2 NADPH turnover – biochemical, NADPH fluorescence, primary screen (AID 623).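 Further: fluorescence intensity change per second fitted from 20 to 320 s.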 As to conditions: Recombinant KvBeta, NADPH fluorescence decrease slope, 10 min; at 10 µM; stronger effect = lower value.
For experiment [7], the target named is Alpha-2C adrenergic receptor (Homo sapiens) (UniProt P18825). In words: compounds altering alpha2C-coupled GIRK flux – cell-based, HEK293 alpha2C/GIRK1/2, thallium flux, primary screen (AID 624;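 active means fluorescence slope after compound addition differing from the mean of all screened samples at 99.7% confidence, in either direction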;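 further: slope of fluorescence ratio to pre-addition baseline per second over 15 to 24 s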). To be noted: thallium flux BTC fluorescence, at 10 µM, actives lie on both sides.
Alpha-2C adrenergic receptor (Homo sapiens), sequence (P18825 whole entry, looked up): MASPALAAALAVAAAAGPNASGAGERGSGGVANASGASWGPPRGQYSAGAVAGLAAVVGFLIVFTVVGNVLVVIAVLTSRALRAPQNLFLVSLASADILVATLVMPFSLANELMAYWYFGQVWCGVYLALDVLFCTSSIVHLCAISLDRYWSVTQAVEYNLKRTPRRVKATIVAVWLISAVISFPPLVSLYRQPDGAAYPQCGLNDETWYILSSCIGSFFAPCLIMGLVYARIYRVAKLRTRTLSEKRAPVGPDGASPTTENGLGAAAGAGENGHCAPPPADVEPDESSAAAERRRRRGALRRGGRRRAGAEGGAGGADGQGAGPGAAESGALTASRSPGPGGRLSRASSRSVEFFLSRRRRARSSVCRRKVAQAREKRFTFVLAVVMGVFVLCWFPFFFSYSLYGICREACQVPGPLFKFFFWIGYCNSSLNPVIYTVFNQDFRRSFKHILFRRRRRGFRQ
A short description of experiment [8]: loss of swimming-algae plug formation – whole organism, Chlamydomonas reinhardtii, WT vs cilia-less mutant, absorbance, 96-well, primary screen (AID 463189;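 active means inhibition at or above 50% relative to wild type and mutant plate controls; inactive means inhibition below 50%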;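 further: 0% = wild type cc124 cells in DMSO and 100% = ciliumless bld1 mutant cells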). As to conditions: Chlamydomonas reinhardtii gravitaxis, OD600 absorbance, 2 days; at 10 µM; stronger effect = higher value.
Experiment [9] is described as follows: inhibitors of larval lipid processing in zebrafish, primary screen, whole organism, PED6 fluorescence, gall bladder and intestine (AID 686;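 active means a full or partial loss of lipid-probe fluorescence in the fish gall bladder, intestine or both, judged by eye; inactive means no fluorescence loss, or compound toxic to the fish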;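 further: larvae 5 to 7 days old with five fish per well; signal comes from phospholipase A2 cleavage of quenched PED6 carried via bile; overnight exposure to compound and PED6 before scoring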). To be noted: Zebrafish larvae PED6 lipid processing, fluorescence scoring; screened at 20 µM (by protocol).
A short description of experiment [10]: blockers of RIG-like receptor reporter activation – cell-based, Sendai virus stimulus, luciferase, 10K MLSCN set, TLR/RLR signaling modifier project, primary screen (AID 602276;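 active means inhibition at or above 50% at 10 µM; inactive means inhibition below 50%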;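 further: firefly luciferase from ISG56 promoter only with Renilla not read in this screen; 0% = Sendai virus plus DMSO and 100% = medium plus DMSO without virus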). To be noted: HEK293 RL24 IRF3 luciferase reporter, at 10 µM, stronger effect = higher value.
The nature of experiment [11]: TLR3 IRF3 reporter activation blockers – cell-based, poly I:C stimulus, luciferase, 10K MLSCN set, primary screen (AID 602277;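 active means inhibition of the reporter signal at or above 50%; inactive means inhibition below 50%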). As to conditions: HEK293-TLR3 RL24 IRF3 luciferase reporter, at 10 µM, stronger effect = higher value. In general terms: In a reporter assay the amount or activity of a reporter protein is the signal.
Where [12] appears, read: measured here: cell density z-score.
Setting [13] is: measured here: nuclear c-Myc green intensity z-score.
The mark [14] stands for this setting: measured here: nuclear pErk red intensity z-score, stronger effect = higher value.

Dual specificity protein phosphatase 6 (Homo sapiens), sequence (Q16828 whole entry, looked up): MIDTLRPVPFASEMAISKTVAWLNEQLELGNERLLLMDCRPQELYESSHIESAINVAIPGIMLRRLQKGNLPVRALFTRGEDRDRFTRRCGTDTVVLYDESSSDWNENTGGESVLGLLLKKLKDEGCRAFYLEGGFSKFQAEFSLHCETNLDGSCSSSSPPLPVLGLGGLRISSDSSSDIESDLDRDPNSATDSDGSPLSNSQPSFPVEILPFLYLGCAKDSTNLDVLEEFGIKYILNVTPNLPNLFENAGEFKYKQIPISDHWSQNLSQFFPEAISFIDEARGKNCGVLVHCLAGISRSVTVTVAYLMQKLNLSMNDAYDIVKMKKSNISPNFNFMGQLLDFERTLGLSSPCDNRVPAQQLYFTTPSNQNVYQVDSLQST

The term inhibition denotes the drop in the measured response relative to a control, in per cent. On to `COc1cc(C2C(C(=O)c3cccs3)=C(O)C(=O)N2c2cc(C)on2)ccc1O` (stereo not drawn), for which, in [1], the cell count is 340. For the same molecule, the inhibition was 4.6% (inactive) in experiment [1], -93.3% (inactive) in experiment [2], -10.5% (inactive) in [4] and -10.7% (inactive) in experiment [8]. This molecule also returned a nuclei count in [2] of 155%. The z-score in experiment [3] (setting [12]) is 0.402; in [3] (setting [13]), -0.247; in [3] (setting [14]), -0.385. Besides, the fluorescence slope in experiment [5] was -0.43 (inactive). In addition, the NADPH fluorescence slope in [6] was -0.000162 (inactive). Besides, the slope in experiment [7] is 0.00517 (inactive).

In the case of `Cc1cccc(N(Cc2cc3ccccc3[nH]c2=O)C(=O)c2ccco2)c1C`, in experiment [1], the cell count came out at 391. Further, the inhibition in experiment [1] was -8.8% (inactive); in experiment [2], -117% (inactive); in [4] it was 12.3% (inactive); in [8], 22.4% (inactive). For the same molecule, the nuclei count in [2] was determined as 150%. For the same molecule, the z-score in [3] (setting [12]) was 0.27; in [3] (setting [13]), -0.684; in [3] (setting [14]), -0.0595. Also, in experiment [5], the fluorescence slope was -0.439 (inactive). Also, the NADPH fluorescence slope in experiment [6] was -0.000168 (inactive). For the same molecule, the slope in experiment [7] was 0.00782 (inactive).

Regarding `O=C1CC(N(O)C2CC(=O)N(Cc3ccccc3)C2=O)C(=O)N1Cc1ccccc1` (stereo not drawn), in experiment [1], the cell count is 269. Moreover, the inhibition in experiment [1] is -16.2% (inactive); in experiment [2] it was -15% (inactive); in experiment [4] it was 3.5% (inactive); in [8], 13.4% (inactive). Moreover, the nuclei count in [2] turned out to be 88.9%. For the same molecule, the z-score in experiment [3] (setting [12]) was -0.0667; in experiment [3] (setting [13]), 1.6; in experiment [3] (setting [14]) it was -0.253. The fluorescence slope in experiment [5] was -0.433 (inactive). The NADPH fluorescence slope in experiment [6] is -5.6e-06 (inactive). Also, in experiment [7], the slope is 0.0039 (inactive).

Consider `CCC(=O)O[C@@H]1CC(=O)O[C@H](C)CC=CC=C[C@@H](O)[C@H](C)C[C@H](CC=O)[C@H](O[C@H]2O[C@H](C)[C@@H](O[C@H]3C[C@@](C)(O)[C@@H](OC(=O)CC)[C@H](C)O3)[C@H](N(C)C)[C@H]2O)[C@H]1OC`, for which the cell count in [1] amounted to 725. Further, the inhibition is -0.7% (inactive) in experiment [1]; -105% (inactive) in [2]; 11.3% (inactive) in experiment [4]; 66.6% (active) in [8]; -13.3% (inactive) in experiment [10]; -27.4% (inactive) in [11]. This molecule gave a nuclei count in [2] of 120%. Besides, the z-score in experiment [3] (setting [12]) was -0.528; in [3] (setting [13]) it was -0.404; in experiment [3] (setting [14]) it was -1.92. Moreover, the fluorescence slope in [5] was -0.525 (inactive). In experiment [6], the NADPH fluorescence slope was -4.8e-05 (inactive). In [7], the slope was 0.00447 (inactive). Further, in experiment [9], the result was inactive.

For the molecule `CC(C)Oc1ccc2c(=O)c(-c3ccccc3)coc2c1`, the cell count in experiment [1] was found to be 646. Besides, the inhibition in experiment [1] was 2.7% (inactive); in experiment [2] it was -33.4% (inactive); in experiment [4], 10.2% (inactive); in experiment [8], -9.11% (inactive); in experiment [10] it was -37.9% (inactive); in experiment [11], -186% (inactive). For the same molecule, in experiment [2], the nuclei count was found to be 124%. Moreover, the z-score in experiment [3] (setting [12]) was -1.12; in experiment [3] (setting [13]) it was -0.535; in experiment [3] (setting [14]) it was 0.614. Besides, in experiment [5], the fluorescence slope was -0.425 (inactive). In addition, the NADPH fluorescence slope in experiment [6] was -6.4e-05 (inactive). In addition, in experiment [7], the slope is 0.00497 (inactive). The outcome in experiment [9] was inactive.

Take `COc1cccc(-c2nc(NC(C)(C)C)c3ccccc3n2)c1O`: the cell count in experiment [1] came to 394. In addition, the inhibition was 0% (inactive) in [1], -39.6% (inactive) in [2], -1.75% (inactive) in [4] and 34.2% (inactive) in experiment [8]. Besides, the nuclei count in [2] was 141%. Also, the z-score in experiment [3] (setting [12]) worked out at 0.222; in experiment [3] (setting [13]), 0.227; in [3] (setting [14]), 0.927. Moreover, the fluorescence slope in experiment [5] was -0.422 (inactive). For the same molecule, the NADPH fluorescence slope in experiment [6] is -0.000132 (inactive). Besides, the slope in experiment [7] is 0.00293 (inactive).

Take `O=C(O)CCNC(=O)c1ccccc1`: the cell count in experiment [1] turned out to be 571. Besides, the inhibition in experiment [1] is -4.9% (inactive); in [2], -50.2% (inactive); in experiment [4], 17.3% (inactive); in experiment [8], 27.8% (inactive); in [10], -13.3% (inactive); in [11], -8.8% (inactive). In experiment [2], this molecule returned a nuclei count of 97.2%. Moreover, the z-score is -0.0639 in experiment [3] (setting [12]), -0.161 in [3] (setting [13]) and -1.08 in experiment [3] (setting [14]). In [5], the fluorescence slope is -0.479 (inactive). Also, the NADPH fluorescence slope in experiment [6] was 2.2e-06 (inactive). Also, the slope in experiment [7] is 0.00491 (inactive). Moreover, in [9], the molecule was called inactive.
